# The list is not random: actives were taken first. Their share in the collection is about 5.7%.
# ssDAF12 agonist: activators of S. stercoralis DAF-12 nuclear receptor; HEK293 ssDAF-12/GRIP1 lit1-tk-luc reporter, luminescence; % of 3 µM dafachronic acid response; activation, % at 6.8 µM; hit rate 1% among 370,000; AID 652126;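 active means activation above the mean over all tested compounds plus 3 SD, cut at about 0.9% in these data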;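 further: 0% = DMSO-only wells and 100% = 3 µM delta7-dafachronic acid wells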
# DAX1 inh-1: inhibitors of human orphan nuclear receptor DAX1 (NR0B1). HEK293 Gal4-DAX1 luciferase reporter, luminescence. hit rate 0.99% among 340,000. inhibition, % at 6.75 µM. AID 504766;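 active means inhibition above the mean over all tested compounds plus 3 SD, cut at about 4.2% in these data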;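 further: 0% = DAX1-transfected cells with DMSO and 100% = empty-vector control cells with DMSO; inhibition shows as a rise in luminescence from relieved DAX1 repression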
# DAX1 inh-2: DAX1 (NR0B1) inhibition, primary screen | HEK293T StAR-luciferase reporter, SF-1/DAX-1 repression relief | inhibition, % at 6.8 µM | hit rate 1.1% among 370,000;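 active means inhibition above the mean over all tested compounds plus 3 SD, cut at about 3.6% in these data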;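 further: 0% = DAX-1 cells with DMSO and 100% = cells lacking DAX-1 with DMSO; higher inhibition means more luminescence from relief of DAX-1 repression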
# hcDAF12 agonist: activates DAF-12 receptor from parasite H. contortus; HEK293 hcDAF-12 lit1-tk-luc reporter, luminescence; 0% DMSO, 100% Δ7-dafachronic acid; AID 652067; hit rate 1.4% among 370,000; activation, % at 6.8 µM;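 active means activation above the mean of all tested compounds plus 3 SD, cut at about 5.5% in these data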;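 further: 100% = response to 3 µM Δ7-dafachronic acid high control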
# AHR activator: activators of human aryl hydrocarbon receptor; activation, % at 5 µM; P35869; hit rate 2.5% among 320,000; AHR-responsive luciferase reporter cells, luminescence; in the data active means activation above about 47%;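 further: 0% = vehicle wells and 100% = reference agonist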
# Target sequence (P35869 whole entry, looked up): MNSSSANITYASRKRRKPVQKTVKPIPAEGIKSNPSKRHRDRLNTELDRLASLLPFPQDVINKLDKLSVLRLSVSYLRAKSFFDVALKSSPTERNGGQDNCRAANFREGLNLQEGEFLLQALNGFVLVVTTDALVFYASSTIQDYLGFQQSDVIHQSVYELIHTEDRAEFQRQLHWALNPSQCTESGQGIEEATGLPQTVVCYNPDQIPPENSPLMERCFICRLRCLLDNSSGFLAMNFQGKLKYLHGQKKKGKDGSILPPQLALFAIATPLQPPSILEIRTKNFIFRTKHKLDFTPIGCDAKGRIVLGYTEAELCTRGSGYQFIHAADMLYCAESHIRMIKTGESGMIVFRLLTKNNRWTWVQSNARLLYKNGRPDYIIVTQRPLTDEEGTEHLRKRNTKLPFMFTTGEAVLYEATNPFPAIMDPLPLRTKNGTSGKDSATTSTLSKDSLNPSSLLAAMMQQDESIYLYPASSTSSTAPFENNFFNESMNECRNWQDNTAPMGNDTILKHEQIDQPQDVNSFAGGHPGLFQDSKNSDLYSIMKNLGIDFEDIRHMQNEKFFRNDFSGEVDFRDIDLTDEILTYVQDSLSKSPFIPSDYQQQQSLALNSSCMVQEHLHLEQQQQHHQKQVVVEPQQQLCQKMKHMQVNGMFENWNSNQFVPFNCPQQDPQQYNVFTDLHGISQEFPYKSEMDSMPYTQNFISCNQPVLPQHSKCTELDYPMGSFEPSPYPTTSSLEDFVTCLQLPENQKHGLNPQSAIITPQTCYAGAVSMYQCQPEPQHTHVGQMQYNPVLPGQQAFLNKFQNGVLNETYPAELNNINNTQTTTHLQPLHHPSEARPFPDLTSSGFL
# hgDAF-12 ag: activates the H. glycines DAF-12 receptor ligand-binding domain | HEK293 GAL4-hgDAF12 UAS-luciferase reporter, agonist luminescence; normalized to butyrate control | activation, % at 6.8 µM | hit rate 1.8% among 370,000 | AID 687014;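 active means activation above a cutoff set at the mean of all screened compounds plus 3 SD, cut at about 10% in these data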;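 further: 0% = DMSO wells and 100% = sodium butyrate wells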
# Numbers without * were called inactive; . = not tested or not shown.
SMILES,ssDAF12 agonist,DAX1 inh-1,DAX1 inh-2,hcDAF12 agonist,AHR activator,hgDAF-12 ag
COc1ccc(C2CC(c3ccc(Cl)cc3)=NN2c2ccc(S(N)(=O)=O)cc2)cc1 (stereo unspecified),-0.8,-0.4,-1.4,-0.2,.,0.9
Cc1csc(NC(=O)NCC2CCCC(CNC(=O)Nc3nc(C)cs3)C2)n1 (stereo unspecified),-1.2,-0.8,0.2,-1.0,5.6,-1.1
CC/C(=N/Nc1cccc(Cl)c1)c1cnnc(SC)n1,-1.3,4.6*,0.2,2.5,9.4,-4.1
CCCn1c(=N)c(C#N)cc2c(=O)n3ccccc3nc21,-1.7,2.1,0.1,-2.9,84.6*,-6.2
CC(N=C1NS(=O)(=O)c2ccccc21)C(=O)NCc1ccncc1 (stereo unspecified),0.2,1.6,1.6,0.0,.,-0.3
COc1cc(N2CCCC2)c(OC)cc1/C=C(/C#N)c1cccc(F)c1,.,0.6,.,.,69.5*,.
Cn1c(=O)n(C)c2cc(S(=O)(=O)Nc3cc(Cl)ccc3O)ccc21,-0.7,0.6,-0.6,-1.1,1.4,-0.2
COc1ccc2c(c1)CCC1C2=NN(/C(C)=C\C(C)=O)C1c1ccc(F)cc1 (stereo unspecified),-0.3,-0.8,0.2,6.0*,60.1*,8.5
O=C(Nc1ccc(Cl)cc1)Nc1nc(-c2sccc2Br)cs1,-0.7,-0.6,-0.2,0.2,61.5*,2.3
Cc1cnc(C=O)c2cccc([N+](=O)[O-])c12,0.3,0.1,-0.7,5.9*,.,0.0
Cc1cc(C)c(S(=O)(=O)Nc2ccccc2C(=O)N2CCOCC2)c(C)c1,-1.2,0.4,0.9,-2.2,-0.2,0.1
COc1ccc(C2=NN(C(=O)CCC(=O)O)C(c3cccs3)C2)cc1 (stereo unspecified),-1.3,0.5,1.7,2.8,1.0,6.6
CC(=O)c1ccc(N2CCN(C(=O)[C@H](C)NC(=O)c3ccccc3Cl)CC2)cc1,-0.7,6.0*,0.8,-0.7,-0.6,-0.5
Cc1cc(C)c2cc(C(=O)N3CCC(C(=O)c4ccc(F)cc4)CC3)[nH]c2c1,-1.4,-1.4,-0.6,-2.3,5.9,-2.5
CC(=O)C1=C(O)C(=O)N(C)C1c1ccccc1[N+](=O)[O-] (stereo unspecified),2.0*,2.2,-0.4,5.1,36.1,-2.1
CCN(CC)CCOC(=O)c1ccc(NC(=S)NC(=O)/C=C/c2ccco2)cc1,.,.,.,.,2.6,.
Cc1ccc(NC(=O)NC2CCCCC2)cc1Cl,0.2,3.5,1.9,1.9,6.9,12.4*
COC(=O)C1=C(C)N(Cc2cccc(C(F)(F)F)c2)C(=NCc2cc(OC)c(OC)c(OC)c2)NC1c1ccc(F)cc1 (stereo unspecified),-0.3,.,0.4,3.2,.,0.3
CS(=O)(=O)c1ccc(C(=O)OC2CCOC2=O)cc1[N+](=O)[O-] (stereo unspecified),-1.3,-0.9,-0.1,3.6,-1.6,-1.6
COc1ccccc1C(=O)NNC(=O)c1ccc(O)cc1,-0.2,1.9,2.1,4.5,.,7.2
Cc1cnc(C(=O)NC(Cc2ccccc2)c2ccccc2)cn1 (stereo unspecified),-1.6,0.4,0.3,-1.2,-0.1,0.8
Cc1ccc(-c2csc(NC(=O)c3c(C)noc3C)n2)s1,.,-0.8,.,.,76.0*,.
COc1cccc(/C=C2\SC(=S)N(CCC(=O)NNC(=O)c3ccccc3OC)C2=O)c1,1.0*,-0.4,0.5,4.7,23.4,2.0
O=C1c2nc3ccccn3c2C(=O)N1Cc1ccccc1,1.4*,0.3,0.5,0.6,9.0,2.3
Cc1cc(NCCCn2ccnc2)n2nc(-c3ccc(F)cc3)cc2n1,-1.3,0.1,0.7,3.4,46.8,2.9
CN1CCN(c2ccc([N+](=O)[O-])cc2C(=O)N2CCOCC2)CC1,-0.7,-0.7,0.5,-0.7,0.7,0.4
O=C(NC(=O)c1ccccc1O)c1ccc2c(c1)CCO2,1.0*,-1.5,1.6,3.6,8.9,12.5*
Cc1cc(/C=C2/NC(=O)N(Cc3ccccc3F)C2=O)c(C)n1C(C)C,0.6,-0.2,-0.4,-2.2,113.9*,1.5
CC(=C1SC(=S)NC1=O)c1ccc(Cl)c(O)c1,-0.7,.,-1.7,2.0,.,-0.3
CCc1cc(C(=O)N2CCCC(C(=O)c3ccc(Oc4ccccc4)cc3)C2)n(C)n1 (stereo unspecified),-1.3,-0.4,-0.6,-2.4,-0.1,-2.1

# Assay outcomes deposited in PubChem BioAssay by The Scripps Research Institute Molecular Screening Center.
